Measured values published in ChEMBL document CHEMBL3988442, “University of Dundee, Small-Polar-MMV Screening Library” (2021).
For some of these results: Results with a measured potency or affinity are listed apart.

Assays:
Set-up in all cases: scale not given: direction of the effect not stated beside the values
[1] = biological target: Protein translocase subunit SecA (Escherichia coli (strain K12)) (UniProt P10408); assay: Assay to Identify E. coli SecA ATPase Inhibitors; format: functional; details: 30 µM
Chain of Protein translocase subunit SecA (Escherichia coli (strain K12)) (P10408 whole entry): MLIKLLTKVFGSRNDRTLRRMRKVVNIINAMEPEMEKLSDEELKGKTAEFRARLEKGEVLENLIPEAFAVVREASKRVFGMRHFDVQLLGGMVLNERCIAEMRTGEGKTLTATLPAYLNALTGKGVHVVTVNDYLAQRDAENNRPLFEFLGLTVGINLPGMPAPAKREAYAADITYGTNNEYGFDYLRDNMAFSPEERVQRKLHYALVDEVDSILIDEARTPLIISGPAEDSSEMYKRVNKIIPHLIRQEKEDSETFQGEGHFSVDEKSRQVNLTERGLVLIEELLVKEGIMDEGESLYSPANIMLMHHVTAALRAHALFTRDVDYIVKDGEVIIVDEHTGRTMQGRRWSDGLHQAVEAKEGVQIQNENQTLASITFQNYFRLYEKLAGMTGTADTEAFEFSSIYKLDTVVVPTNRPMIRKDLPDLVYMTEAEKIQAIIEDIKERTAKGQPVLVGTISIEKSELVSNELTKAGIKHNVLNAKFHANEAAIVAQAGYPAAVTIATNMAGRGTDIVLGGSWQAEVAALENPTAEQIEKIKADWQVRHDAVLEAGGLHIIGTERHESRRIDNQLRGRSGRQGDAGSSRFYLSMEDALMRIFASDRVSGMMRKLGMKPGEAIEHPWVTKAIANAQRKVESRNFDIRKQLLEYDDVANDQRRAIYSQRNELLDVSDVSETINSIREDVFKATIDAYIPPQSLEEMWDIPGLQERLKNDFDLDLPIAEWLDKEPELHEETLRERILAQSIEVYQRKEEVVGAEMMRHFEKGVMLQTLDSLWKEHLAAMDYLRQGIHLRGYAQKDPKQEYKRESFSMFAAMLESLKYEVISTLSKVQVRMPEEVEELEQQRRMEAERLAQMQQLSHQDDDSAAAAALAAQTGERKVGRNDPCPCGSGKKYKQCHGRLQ

[2] = biological target: T1, Ubiquitin-activating enzyme e1, putative (Leishmania donovani (strain BPK282A1)) (UniProt E9BSI1); assay: Leishmania donovani Ubiquitin Activating Enzyme (LdE1); format: functional; details: 30 µM
T1 sequence (whole entry): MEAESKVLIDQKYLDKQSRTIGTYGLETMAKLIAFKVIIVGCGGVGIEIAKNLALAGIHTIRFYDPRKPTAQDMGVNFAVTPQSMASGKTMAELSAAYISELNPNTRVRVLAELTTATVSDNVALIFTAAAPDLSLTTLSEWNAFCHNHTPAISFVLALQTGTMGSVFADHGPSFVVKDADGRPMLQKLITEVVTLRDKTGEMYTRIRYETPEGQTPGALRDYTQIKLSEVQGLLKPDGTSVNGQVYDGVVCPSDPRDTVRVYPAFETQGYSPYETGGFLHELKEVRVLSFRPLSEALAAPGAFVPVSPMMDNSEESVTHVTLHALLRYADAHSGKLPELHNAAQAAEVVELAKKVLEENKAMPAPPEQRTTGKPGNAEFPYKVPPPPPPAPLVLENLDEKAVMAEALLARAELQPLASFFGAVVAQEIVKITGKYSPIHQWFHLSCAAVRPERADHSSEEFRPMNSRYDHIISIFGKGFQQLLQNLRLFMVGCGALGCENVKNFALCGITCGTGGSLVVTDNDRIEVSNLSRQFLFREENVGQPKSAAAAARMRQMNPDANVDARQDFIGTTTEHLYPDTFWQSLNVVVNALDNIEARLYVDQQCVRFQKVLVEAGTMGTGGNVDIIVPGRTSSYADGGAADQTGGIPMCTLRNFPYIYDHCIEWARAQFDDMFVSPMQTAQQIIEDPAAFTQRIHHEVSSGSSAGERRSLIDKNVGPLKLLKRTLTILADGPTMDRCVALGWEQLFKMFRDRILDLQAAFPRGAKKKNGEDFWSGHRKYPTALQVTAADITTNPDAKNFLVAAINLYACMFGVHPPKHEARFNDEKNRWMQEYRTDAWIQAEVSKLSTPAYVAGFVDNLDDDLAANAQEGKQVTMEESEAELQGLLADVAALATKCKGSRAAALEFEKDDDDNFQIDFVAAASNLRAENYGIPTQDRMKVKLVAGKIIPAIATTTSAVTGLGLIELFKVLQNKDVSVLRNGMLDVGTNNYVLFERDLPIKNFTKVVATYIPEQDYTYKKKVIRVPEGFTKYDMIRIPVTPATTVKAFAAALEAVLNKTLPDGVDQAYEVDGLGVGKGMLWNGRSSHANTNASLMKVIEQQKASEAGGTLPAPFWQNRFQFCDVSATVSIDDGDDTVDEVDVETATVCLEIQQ

[3] = biological target: AMP-activated protein kinase, AMPK (Homo sapiens) (UniProt P54646+O43741+P54619+Q9UGJ0+Q9Y478+Q13131+Q9UGI9); assay: AMP-dependent Kinase enzyme assay. An in vitro enzyme assay that detects ADP turnover that is directly proportional to AMPK activity. This uses naive AMPK that is activated during the assay with MK-8722; format: functional; details: 30 µM
[4] = biological target: Sialic acid-binding Ig-like lectin 9 (Homo sapiens) (UniProt Q9Y336); assay: Hs-Siglec9 ALPHAscreen SOP 20170721; details: 10 µM
Chain of Sialic acid-binding Ig-like lectin 9 (Homo sapiens) (Q9Y336 whole entry): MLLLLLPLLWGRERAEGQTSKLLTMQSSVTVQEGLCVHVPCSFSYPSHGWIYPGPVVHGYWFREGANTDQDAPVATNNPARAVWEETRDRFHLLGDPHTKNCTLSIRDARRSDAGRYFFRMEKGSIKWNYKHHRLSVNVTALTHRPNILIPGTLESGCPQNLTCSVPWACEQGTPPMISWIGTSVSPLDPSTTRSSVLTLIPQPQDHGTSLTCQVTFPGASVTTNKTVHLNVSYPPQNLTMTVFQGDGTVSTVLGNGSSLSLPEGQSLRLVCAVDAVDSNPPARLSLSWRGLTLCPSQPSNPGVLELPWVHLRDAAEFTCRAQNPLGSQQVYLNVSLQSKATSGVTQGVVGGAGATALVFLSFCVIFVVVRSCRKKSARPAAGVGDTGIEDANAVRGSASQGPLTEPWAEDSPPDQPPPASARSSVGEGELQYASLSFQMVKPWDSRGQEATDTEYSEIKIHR

[5] = tested on: Trypanosoma cruzi; assay: Trypanosoma cruzi phosphomannomutase and mannose-1-phosphate guanylyltransferase assay; format: functional; details: 10 µM
[6] = biological target: T2, Arginase-2, mitochondrial (Homo sapiens) (UniProt P78540); assay: in vitro enzyme assay to detect the production of urea directly proportional to the activity of Arginase II; format: functional; details: 33.3 µM; note: in the data most compounds retested in dose-response had high values
T2 sequence (whole entry): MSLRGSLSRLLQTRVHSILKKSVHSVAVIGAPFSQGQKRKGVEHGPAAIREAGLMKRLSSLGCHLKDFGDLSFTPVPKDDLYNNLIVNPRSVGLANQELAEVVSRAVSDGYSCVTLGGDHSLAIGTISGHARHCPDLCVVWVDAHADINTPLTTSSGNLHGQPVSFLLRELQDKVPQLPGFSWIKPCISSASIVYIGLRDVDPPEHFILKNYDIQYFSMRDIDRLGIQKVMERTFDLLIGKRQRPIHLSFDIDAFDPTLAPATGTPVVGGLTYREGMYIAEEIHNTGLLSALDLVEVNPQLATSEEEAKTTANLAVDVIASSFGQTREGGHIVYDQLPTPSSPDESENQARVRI

[7] = biological target: T3, Proteasome subunit beta (Trypanosoma cruzi) (UniProt O96673); assay: Trypanosoma cruzi proteasome chymotrypsin-like activity (TcProtChymo) assay.; note: in the data most compounds retested in dose-response had high values; format: functional; details: 9.37 µM
T3 sequence (whole entry): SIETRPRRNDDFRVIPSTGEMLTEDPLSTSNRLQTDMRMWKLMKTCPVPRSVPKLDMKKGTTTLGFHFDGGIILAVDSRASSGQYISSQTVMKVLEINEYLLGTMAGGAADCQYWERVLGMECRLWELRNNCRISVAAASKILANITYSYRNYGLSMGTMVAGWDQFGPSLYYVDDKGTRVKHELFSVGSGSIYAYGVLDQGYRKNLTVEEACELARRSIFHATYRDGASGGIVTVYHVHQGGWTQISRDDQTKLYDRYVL

[8] = organism: Homo sapiens; assay: To identify inhibition of the IFN signalling (Jak-Stat) pathway via expression of an eGFP reporter gene under the control of an IFN-stimulated response element (ISRE) containing MxA promoter.; format: functional; details: 30 µM
[9] = biological target: T4, Tyrosyl-tRNA synthetase, putative (Trypanosoma cruzi (strain CL Brener)) (UniProt Q4DSP6); assay: Trypanosoma cruzi tyrosyl tRNA synthetase (TcYRS) _High Tyrosine SOP; format: functional; details: 30 µM; note: in the data most compounds retested in dose-response had high values
T4 sequence (whole entry): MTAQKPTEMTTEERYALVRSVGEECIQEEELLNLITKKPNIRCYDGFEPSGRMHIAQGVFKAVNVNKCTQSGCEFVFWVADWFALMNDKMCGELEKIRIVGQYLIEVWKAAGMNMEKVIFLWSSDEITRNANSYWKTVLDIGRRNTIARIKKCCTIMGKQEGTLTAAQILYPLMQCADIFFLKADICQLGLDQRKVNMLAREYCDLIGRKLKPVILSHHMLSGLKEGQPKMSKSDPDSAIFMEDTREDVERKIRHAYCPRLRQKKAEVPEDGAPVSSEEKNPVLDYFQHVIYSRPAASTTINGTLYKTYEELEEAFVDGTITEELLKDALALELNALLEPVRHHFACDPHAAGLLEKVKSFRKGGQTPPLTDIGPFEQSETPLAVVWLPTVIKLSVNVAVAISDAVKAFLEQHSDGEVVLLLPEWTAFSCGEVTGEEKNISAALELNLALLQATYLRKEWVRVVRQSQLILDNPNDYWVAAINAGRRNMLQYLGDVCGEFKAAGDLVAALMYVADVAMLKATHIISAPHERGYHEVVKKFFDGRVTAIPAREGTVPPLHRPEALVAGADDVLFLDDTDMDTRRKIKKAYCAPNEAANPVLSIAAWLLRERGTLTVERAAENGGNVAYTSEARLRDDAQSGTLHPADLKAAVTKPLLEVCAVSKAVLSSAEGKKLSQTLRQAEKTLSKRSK

[10] = biological target: T4, Tyrosyl-tRNA synthetase, putative (Trypanosoma cruzi (strain CL Brener)); assay: Trypanosoma cruzi tyrosyl tRNA synthetase (TcYRS) SOP; format: functional; details: 30 µM
[11] = biological target: Chromo domain-containing protein 1 (Saccharomyces cerevisiae (strain ATCC 204508 / S288c) (Baker's yeast)) (UniProt P32657); assay: ScCHD-1 Enzyme Inhibition Assay; format: functional; details: 30 µM; note: in the data most compounds retested in dose-response had high values
Chain of Chromo domain-containing protein 1 (Saccharomyces cerevisiae (strain ATCC 204508 / S288c) (Baker's yeast)) (P32657 whole entry, the tested form may be a part): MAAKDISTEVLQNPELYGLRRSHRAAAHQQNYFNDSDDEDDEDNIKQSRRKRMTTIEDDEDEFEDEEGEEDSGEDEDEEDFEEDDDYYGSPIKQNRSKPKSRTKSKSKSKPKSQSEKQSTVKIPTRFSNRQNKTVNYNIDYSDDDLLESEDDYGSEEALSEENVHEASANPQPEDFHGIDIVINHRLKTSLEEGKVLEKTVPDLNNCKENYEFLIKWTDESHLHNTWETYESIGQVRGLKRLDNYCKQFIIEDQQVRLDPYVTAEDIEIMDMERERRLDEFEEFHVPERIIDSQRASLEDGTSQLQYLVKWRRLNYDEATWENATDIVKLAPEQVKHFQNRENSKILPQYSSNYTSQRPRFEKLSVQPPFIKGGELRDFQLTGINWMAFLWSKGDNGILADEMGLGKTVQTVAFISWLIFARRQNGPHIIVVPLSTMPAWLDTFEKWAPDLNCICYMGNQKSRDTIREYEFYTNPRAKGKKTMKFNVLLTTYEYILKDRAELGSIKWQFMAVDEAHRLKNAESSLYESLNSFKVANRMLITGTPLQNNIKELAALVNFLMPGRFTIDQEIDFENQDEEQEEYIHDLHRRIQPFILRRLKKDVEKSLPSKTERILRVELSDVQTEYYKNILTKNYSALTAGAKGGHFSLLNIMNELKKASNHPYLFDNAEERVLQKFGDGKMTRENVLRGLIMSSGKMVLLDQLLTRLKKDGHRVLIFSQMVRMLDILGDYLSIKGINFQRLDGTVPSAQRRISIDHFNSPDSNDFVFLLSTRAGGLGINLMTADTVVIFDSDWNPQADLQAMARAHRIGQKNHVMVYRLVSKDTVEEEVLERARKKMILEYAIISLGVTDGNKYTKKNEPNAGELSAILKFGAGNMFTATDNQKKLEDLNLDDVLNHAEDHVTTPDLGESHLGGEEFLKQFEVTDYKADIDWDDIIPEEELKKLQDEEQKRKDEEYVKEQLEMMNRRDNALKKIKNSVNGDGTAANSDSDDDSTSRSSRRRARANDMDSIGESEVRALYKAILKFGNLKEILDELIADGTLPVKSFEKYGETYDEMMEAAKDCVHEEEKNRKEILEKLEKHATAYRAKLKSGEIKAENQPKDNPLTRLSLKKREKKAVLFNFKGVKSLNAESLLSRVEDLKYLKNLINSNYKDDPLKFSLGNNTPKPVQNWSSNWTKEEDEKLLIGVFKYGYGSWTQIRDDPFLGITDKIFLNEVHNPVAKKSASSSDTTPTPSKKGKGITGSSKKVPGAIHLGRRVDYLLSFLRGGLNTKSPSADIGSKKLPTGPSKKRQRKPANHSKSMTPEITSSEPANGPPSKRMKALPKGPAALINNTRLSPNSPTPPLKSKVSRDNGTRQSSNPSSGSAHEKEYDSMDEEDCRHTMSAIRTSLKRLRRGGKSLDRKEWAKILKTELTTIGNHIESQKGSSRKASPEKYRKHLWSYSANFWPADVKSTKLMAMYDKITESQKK

| Structure (SMILES) | Percent Effect [1] | Percent Effect [2] | Percent Effect [3] | Percent Effect [4] | Percent Effect [5] | Percent Effect [6] | Percent Effect [7] | Percent Effect [8] | Percent Effect [9] | Percent Effect [10] | Percent Effect [11] |
| --- | --- | --- | --- | --- | --- | --- | --- | --- | --- | --- | --- |
| Cn1cccc1C(=O)N1CCCC2(CCN(CCN3CCCC3)C2=O)C1 (stereo not drawn) | -6.99% | 2.6% | 0.774% | 9.32% | -1.48% | -4.14% | 7.65% | 11.9% | -2.15% | -1.24% | 0.981% |
| CCC(=O)N1CCC(c2nc3ccc(NC(C)C)cn3n2)CC1 | -5.82% | -5.41% | -88.4% | 0.275% | -1.56% | -0.833% | 1.44% | -2.11% | 1.98% | 1.22% | -4.18% |
| Cc1ncsc1C(=O)NC1CCN(Cc2ccc(C#N)cc2)CC1 | -4.4% | 18.2% | 0.609% | 12.4% | 1.12% | -2.49% | 5.74% | 32.5% | 3.88% | 12.2% | -7.46% |
| O=C(NCCCN1CCCCC1)c1ccc(-n2ccc3ccccc32)s1 | -0.638% | -23.4% | -0.0111% | -2.17% | 11.1% | -9.68% | 9.4% | 22.6% | -3.17% | 1.28% | 1.91% |
| CCCS(=O)(=O)N1CCC2(CC1)CN(c1ccccn1)CCO2 | -4.44% | 4% | -4.84% | -5.06% | -11% | -11.8% | 11.8% | -5.14% | 0% | -2.56% | -7.42% |
| CCN(C(=O)Nc1cccnc1OC)C1CC1 | -6.66% | 15.6% | -6.43% | 15.2% | 5.24% | -3.2% | 7.6% | 5.42% | 4.85% | 19.5% | -9.65% |
| CC(C)C(C(=O)N1CCCN(Cc2cnn(C)c2)CC1)n1cncn1 (stereo not drawn) | -1.34% | 0% | 2.52% | 2.77% | -5.8% | 2.76% | 7.82% | -12.4% | 1.07% | -1.24% | 2.06% |
| Cn1cc(CN2CC[C@@H]3[C@@H](CCC(=O)N3CCC3=CCCCC3)C2)cn1 | -5.13% | 8.22% | 4.85% | 0.26% | 0.992% | -2.79% | 10.7% | -22.4% | 0% | 1.24% | 1.06% |
